Screens from PubChem BioAssay.
CHX counter – Cycloheximide Counterscreen for Small Molecule Inhibitors of Shiga Toxin; cell reporter, cycloheximide protein synthesis inhibition counterscreen; max response, %; actives 12% (n = 300,000); AID 2314, 2010; in the data active means max response mostly above about 13%, no sharp cut-off; inactive means mostly below about 14%; further: read at 38.3 µM for the half of the compounds with a filed dose; 0% is about no effect
Sm TGR block – qHTS Assay for the Inhibitors of Schistosoma Mansoni Peroxiredoxins | purified TGR, DTNB reduction, TNB absorbance 405 nm | Potency, µM (doses to about 114 µM), without a hit: at the highest dose activity change, negative = inhibition, most hits filed as inhibitors | actives 3% (n = 360,000) | AID 485364, 2010; active means well fitted inhibition curve with a large enough effect; inconclusive means small, poorly fitted or top-dose-only effect; inactive means no such curve, though single readings can be large or run the other way; further: potency means the concentration at half of the fitted maximal effect; on the % scale 0 is the no-effect control and ±100 the full control effect; nearly all actives have a fitted effect of over 60% in size
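First, TGR (20 nM dispensed) and NADPH were mixed with compound. Second, a 15 min room-temperature incubation followed. Third, further NADPH and then DTNB were added to start the reaction. Finally, TNB absorbance was monitored kinetically.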
FMDV antiviral – High Throughput Screening for Foot and Mouth Disease Virus Antivirals | actives 1.2% (n = 410,000) | Potency, µM (top dose mostly 57.9 µM), without a hit: at the top dose activity change, negative = inhibition, most hits filed as inhibitors | FMDV antiviral cell-based qHTS; calls by dose curve; tested in HEK293T cells; further: read-out not given here; potency means the concentration at half of the fitted maximal effect; on the % scale 0 is the no-effect control and ±100 the full control effect; nearly all actives have a fitted effect of over 45% in size
Shiga toxin inh – A qHTS for Small Molecule Inhibitors of Shiga Toxin | Vero cells, Shiga toxin protein synthesis inhibition reporter | inhibition, % at 38.7 µM | actives 9.2% (n = 290,000) | AID 2315, 2010; in the data active means inhibition mostly above about 28%, no sharp cut-off; inactive means mostly below about 43%; further: 0% is about no effect
* = called active by the depositor; u = inconclusive; x = not tested or not shown; [ ] = another dose, or the depositor's remark. Only some compounds are listed: those with a hit (about 12% of all), similar ones and a draw of the others.

SMILES	CHX counter	Sm TGR block	FMDV antiviral	Shiga toxin inh
COc1cc(C(=O)Nc2ccc(NC(=O)c3ccco3)nc2)cc(OC)c1OC	-3	u	-19%	-12
C=CCOc1cccc(C2/C(=C(\O)c3ccc(F)cc3)C(=O)C(=O)N2CCN(C)C)c1 (stereo not given)	2	u	23%	-11
COc1cc(/C=N/NC(=O)NC2CCCCC2)ccc1O	14*	0%	4%	43*
CC(=O)c1cnc(-c2cccc(Cl)c2)s1	14	2%	59%	19
Cc1ccc(NC(=O)c2nc(-c3ccncc3)no2)c(Cl)c1	x	12%	-2%	x
COc1ccc(CCN2C(=O)c3cccnc3C2=O)cc1OC	-3	0%	4%	7
Cc1ccc(NC(=S)/N=C(\N)Nc2nc(C)c3ccccc3n2)cc1C	22*	7%	-25%	20
FC(F)(F)c1cnc2c(-c3ccccc3)n[nH]c2c1	29*	-8%	55%	83*
CN1CCc2c(sc3nc(SCC(=O)NCc4ccco4)n(-c4ccccc4)c(=O)c23)C1	39*	-23%	43%	48*
CC(NC(=O)c1cc(COc2ccccc2)on1)c1nccs1 (stereo not given)	28*	-20%	13%	75*
Cn1c(CO)cnc1SCc1ccc(Cl)cc1	20*	0%	32%	25
O=C(CSc1nnc(C2COc3ccccc3O2)o1)NC1CCCCC1 (stereo not given)	20*	5%	18%	39
COc1ccc(C(=O)C=Cc2ccc3c(c2)OCO3)cc1OC	x	x	7%	x
CC(C)CNC(=O)C(=O)N/N=C/c1cccs1	28*	-17%	69%	46
O=S(=O)(c1ccccc1)N1CCC2(CCCN(c3ncccn3)C2)CC1	x	x	-5%	x
NC(=O)N/N=C/c1coc2ccc(O)cc2c1=O	-2	-20%	-19%	-2
CCOC(=O)c1noc2ncnc(Nc3ccc(C)c(F)c3)c12	x	6%	-22%	x
O=C(NCCC1=CCCCC1)c1ccc([N+](=O)[O-])cc1	75*	-7%	3%	131*
Cc1ccc(Cl)cc1NCc1nnc2n1CCCCC2	x	1%	21%	x
CC(C)c1ccc(-c2nnn(CCC#N)n2)cc1	27*	x	40%	72*
CCOc1ccc(C(=O)NCc2ccccn2)cc1	11	0%[11.4 µM]	63%	7
Cc1ccccc1-c1nn2c(=O)cc(CN3CCN(C(=O)/C=C/c4ccccc4)CC3)nc2s1	x	40µM*	-15%	x
CC(=O)c1nc2ccccc2n1S(=O)(=O)c1ccc(C)cc1	23*	2%	25%	3
Cn1c(=O)nc2n(Cc3ccccc3)c3ccccc3cc-2c1=O	-1	-13%	-19%	6
O=C(Nc1nc2ccccc2s1)NC1CCCCC1	40*	-11%	21%	125*
SMILES	CHX counter	Sm TGR block	FMDV antiviral	Shiga toxin inh
Cc1ccc(NC(=O)c2cc(-c3ccccc3)n[nH]2)cc1	39*	-24%	52%	49*
Cc1cccc(NC(=O)c2ccc(CNS(=O)(=O)c3ccc4c(c3)C(C)(C)C(=O)N4C)cc2)c1	x	-17%	35µM*	x
CN(Cc1ccc(Cl)c(Cl)c1)C(c1cc2ccccc2o1)c1nnnn1C(C)(C)C (stereo not given)	x	x	22µM*	x
Cc1c(C(=O)NC2CCCCC2C)oc2ccccc12 (stereo not given)	-3	0.56µM*	3%	-15
COc1ccc(OC)c2c(=S)c3ccccc3[nH]c12	x	x	9%	x
CC(C)(C)C(=O)Nc1ccc2nc(SCC(=O)N3CCc4ccccc43)sc2c1	x	-1%	u	x
Cc1cc(=O)[nH]c(SCC(=O)Nc2nc3ccccc3s2)n1	9	2%	19%	22
Clc1ccc(OCc2nnc(SCc3nnc(-c4ccccc4)o3)o2)c(Cl)c1	39*	7%	22%	56*
COC(=O)CN1C(=O)CSc2ccc(S(=O)(=O)Nc3cccc(C)c3C)cc21	x	0%	3%	x
CC1CCN(S(=O)(=O)c2ccc3c(ccc(=O)n3CC(=O)Nc3cccc(F)c3)c2)CC1	x	-1%	u	x
COc1ccc(N2CCN(C(=O)c3nc(-c4ccc(Cl)cc4)n4c3CCCCC4)CC2)cc1	x	3%	-20%	x
Cc1cccc(C(=O)NC2=NCCS2)c1	35*	9%	2%	56*
CCN(CC)C(=O)Cn1c(=O)n(-c2ccc(Cl)cc2)c(=O)c2c3c(sc21)CCCCC3	x	-2%	-18%	x
CN(C)S(=O)(=O)c1ccc(C(=O)OCc2ccc(C#N)cc2)cc1	-3	-23%	-9%	-3
CCOC(=O)CC(NC(=O)CCc1c(C)nc2c(c(C)nn2-c2ccc(C)c(C)c2)c1C)c1ccc(C)cc1 (stereo not given)	x	-14%	12%	x
CCS(=O)(=O)Nc1ccc(C2=NN(C(=S)Nc3ccccc3)C(c3ccco3)C2)cc1 (stereo not given)	18*	-20%	28%	18
